Compounds with a hit are over-represented: about 17% of the library has one in this group of screens.
ClpP mod – qHTS Assay for Activators of ClpP; ATP-dependent Clp protease proteolytic subunit (Bacillus subtilis (strain 168)), P80244; purified B. subtilis ClpP, FRET peptide cleavage, 20 min; Potency, µM (highest dose often 57.5 µM), inactives show top-dose activity change, negative = active; 340,000 tested, 1.9% active; active = well fitted falling curve with a large enough effect; inconclusive = small, poorly fitted or top-dose-only effect; inactive = no such curve, though single readings can be large or run the other way; also: the source files actives as falling curves though it sought activators and does not explain the sign; nearly all actives have a fitted effect of over 65% in size
Target sequence (P80244 whole entry, looked up): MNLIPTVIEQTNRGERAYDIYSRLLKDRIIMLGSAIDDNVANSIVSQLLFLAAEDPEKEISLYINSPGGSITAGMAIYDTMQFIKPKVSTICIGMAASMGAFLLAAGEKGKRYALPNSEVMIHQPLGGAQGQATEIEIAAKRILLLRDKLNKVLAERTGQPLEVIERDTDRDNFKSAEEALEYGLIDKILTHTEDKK
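FRET quenching reversal measured ClpP activation: 10 microg/mL B. subtilis ClpP at pH 8 with the FRET-FV decapeptide, read at 430 nm after 320 nm excitation. The 20-min minus 0-min signal was scaled between DMSO/no-enzyme wells and ADEP (5.8 microM final).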
DT40 TDP1 CPT – qHTS for Inhibitors of human tyrosyl-DNA phosphodiesterase 1 (TDP1): qHTS in cells in presence of CPT; chicken DT40 Tdp1-/-;hTDP1 cells + 20 nM CPT, ATP luminescence, 48 h; Potency, µM (doses to about 46.2 µM), for inactives: top-dose activity change, negative = growth inhibition, most hits filed as inhibitors; 420,000 tested, 12% active; also: % is scaled to controls: 0 for no effect and ±100 for the full control effect; nearly all actives have a fitted effect of over 55% in size
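Chicken DT40 Tdp1-/- cells complemented with human TDP1, 400 cells/well, exposed to compounds plus 20 nM camptothecin for at least 48 h at 37 C; viability read as ATP content by CellTiter-Glo luminescence.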
TDP1 inh – qHTS Assay for Inhibitors of Tyrosyl-DNA Phosphodiesterase (TDP1); Tyrosyl-DNA phosphodiesterase 1 (Homo sapiens), Q9NUW8; recombinant TDP1, AlphaScreen DNA substrate cleavage; Potency, µM (highest dose often 130 µM), inactives show top-dose activity change, negative = inhibition, most hits filed as inhibitors; 350,000 tested, 0.28% active; also: % is scaled to controls: 0 for no effect and ±100 for the full control effect; nearly all actives have a fitted effect of over 40% in size
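Here, a 5' biotin and 3' phosphotyrosine-FITC DNA oligonucleotide reports Tdp1 activity: intact substrate bridges AlphaScreen beads, while cleavage leaves a 3' phosphate and drops signal. All incubations at room temperature.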
TDP1 cell noCPT – qHTS for Inhibitors of human tyrosyl-DNA phosphodiesterase 1 (TDP1): qHTS in cells in absence of CPT | DT40 Tdp1-/- hTDP1 cells, no CPT, ATP luminescence, 48 h | 420,000 tested, 15% active | Potency, µM (series often up to 46.2 µM), for inactives: top-dose activity change, negative = growth inhibition, actives largely listed as inhibitors; also: % is scaled to controls: 0 for no effect and ±100 for the full control effect; nearly all actives have a fitted effect of over 55% in size
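Growth kinetics read by CellTiter-Glo luminescence after ≥48 hr at 37 °C. Cells: DT40 Tdp1-/- stably carrying human TDP1, 400 per well, compound exposure in the absence of CPT (DMSO vehicle).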
An asterisk follows results filed as active; ? = inconclusive; nt = not tested or not shown; [ ] = dose if it differs, or a comment. Unless noted, calls follow the shape of the dose curve; as a rule, active = well fitted curve in the direction sought with a large enough effect; inconclusive = small, poorly fitted or top-dose-only effect, or another doubt; inactive = no such curve, though single readings can be large; an effect the other way counts as inactive or inconclusive. Potency is read from the fitted curve at half-maximal effect.

SMILES	ClpP mod	DT40 TDP1 CPT	TDP1 inh	TDP1 cell noCPT
COc1ccc(CCNc2nc(-c3ccc(F)cc3)c(CC(=O)O)s2)cc1OC	nt	15µM*	12%	26µM*
CCCC(=O)NC(c1ccc2c(c1)OCO2)c1cc(Cl)c2cccnc2c1O (stereo not drawn)	3%	4.6µM*	11%	3.7µM*
O=C(c1ccccc1Cl)N1CCCC(c2nc3c(nnn3Cc3ccc(F)cc3F)c(=O)[nH]2)C1 (stereo not drawn)	-10%	?	-5%	?
CC(C)(C)C(=O)Cn1c(=O)n(CCCCCC(=O)NCc2ccccc2Cl)c(=O)c2sccc21	-1%	?	5%	21µM*
CCOC(=O)c1c(C)oc2ncnc(N3CCN(c4cccc(Cl)c4)CC3)c12	-3%	?	6%	16µM*
O=C(Nc1cccc(F)c1)N1CC[C@@]2(CCCN(C(=O)c3ccco3)C2)C1	nt	3%	nt	-7%
Cn1nc(C(=O)N2CCN(S(=O)(=O)/C=C/c3ccccc3)CC2)c2ccccc2c1=O	-5%	14%	3%	?
CC(=O)c1ccc(NC(=O)C2CCN(S(=O)(=O)c3cccs3)CC2)cc1	0%	?	3%	?
O=C(c1ccco1)N1CCN(CCOCCOc2cccc3ccccc23)CC1	-2%	?	4%	?
O=C(Cn1c2c(sc1=O)C1c3ccccc3OCC1CS2)Nc1ccc(Cl)c(Cl)c1 (stereo not drawn)	0%	9.2µM*	6%	16µM*
CCOc1ccc(CNCc2c(C(=O)O)n(Cc3ccc(C)cc3)c3cc(C)ccc23)cc1	-24%	?	3%	?
Cc1cc(C)cc(N(C(=O)c2snc(C(N)=O)c2N)C(C(=O)NCC2CCCO2)c2cccs2)c1 (stereo not drawn)	nt	23µM*	9%	26µM*
CC(C)(C)OC(=O)CC(=O)NNC(=O)c1nc2ccccc2[nH]1	nt	nt	-2%	nt
Cc1ccc2c(c1)C(c1ccccc1)N(C(=O)c1ccccc1F)CC(=O)N2 (stereo not drawn)	-2%	18µM*	-6%	?
COc1cc2c(c(OC)c1OC)-c1ccc(SC)c(=O)cc1C(NC(=O)c1ccccc1)CC2 (stereo not drawn)	-1%	0.015µM*	nt	0.016µM*
O=C(OCc1ccccc1)c1ccccc1O	-9%	1%	79µM*	-3%
CCC(C)NC(=O)c1cc2cc(S(=O)(=O)N3CCCCC3)ccc2n1C (stereo not drawn)	-9%	?	0%	?
CC(=O)N1c2ccc(S(=O)(=O)NCC3CCC(C(=O)Nc4cc(C)ccn4)CC3)cc2CC1C (stereo not drawn)	0%	18µM*	4%	16µM*
Cc1noc(C)c1CSCC(=O)Nc1cc(C(F)(F)F)ccc1N1CCCCC1	-1%	18µM*	nt	16µM*
Cc1cc(=O)oc2cc(OCC(=O)N3CCCc4ccccc43)ccc12	?	?	5%	?
COc1cc(C2Nc3cccc4cccc(c34)N2)ccc1O	0%	?	9%	?
CCC1CCCCN1S(=O)(=O)c1ccc(NC(=O)c2cccs2)cc1 (stereo not drawn)	-3%	23µM*	0%	16µM*
Cc1ccccc1-c1cnc(C(O)c2ccc(Cl)c(F)c2)[nH]1 (stereo not drawn)	0%	29µM*	nt	-23%
COC(=O)c1ccc(NC(=O)CCCN2C(=O)NC(C)(C)C2=O)cc1	nt	-13%	9%	-37%
Cc1ccc(S(=O)(=O)c2n[nH]n3c2nc(=O)c2ccccc23)cc1	16µM*	-6%	1%	?
SMILES	ClpP mod	DT40 TDP1 CPT	TDP1 inh	TDP1 cell noCPT
c1ccc2c(c1)Nc1cc3ccccc3cc1S2	nt	3%	3%	-10%
CCc1ccc2c(Cl)c(C(=O)N/N=C/c3c[nH]c4ccccc34)sc2c1	25µM*	21µM*	6%	?
CNC(=O)c1ccc(CSc2nc3cccnc3n2Cc2cccc(F)c2)cc1	5%	3.7µM*	5%	18µM*
CC(c1ccccn1)N(C)C(=O)c1ccc2nc(Cc3ccccc3F)oc2c1 (stereo not drawn)	-3%	-12%	2%	?
COc1ccc(CNC(=O)C(=O)NCCC2CCCCN2S(=O)(=O)c2cccs2)cc1 (stereo not drawn)	0%	?	0%	?
O=C(O)c1cc(S(=O)(=O)N2CCOCC2)ccc1N1CCCCC1	nt	7%	0%	-22%
O=c1cc(-c2ccc(O)cc2)oc2cc(OC3OC(CO)C(O)C(O)C3O)c(C3OC(CO)C(O)C(O)C3O)c(O)c12 (stereo not drawn)	nt	nt	8%	nt
CCCN1C(=O)C(O)(C2CC(=O)CC(C)(C)O2)c2ccccc21 (stereo not drawn)	-7%	5.8µM*	7%	5.8µM*
Cc1cc(-c2ccc(/C=N/n3cnnc3)o2)c(C)c([N+](=O)[O-])c1	1%	-29%	nt	-13%
COc1ccc(-c2ccc(=O)n(CC(=O)NCC3COCCO3)n2)cc1 (stereo not drawn)	nt	-27%	4%	-2%
O=C(NCc1ccc(F)cc1)C1CCC(CNS(=O)(=O)c2ccccc2)CC1 (stereo not drawn)	1%	?	nt	?
C[C@H](CO)N1C[C@H](C)[C@@H](CN(C)S(=O)(=O)c2ccccc2)Oc2c(NC(=O)CCC(F)(F)F)cccc2C1=O	3%	-13%	1%	-6%
CC(C)N1CCC(=O)NC1=O	nt	20%	nt	-1%
CCOc1ccccc1CNC(=O)c1ccc(NC(=O)N2CCSc3ncccc32)cc1	?	21µM*	-8%	15µM*
Cc1ccc(NC(=O)CCCNC(=O)c2ccc(Cl)cc2)nc1	-1%	-10%	2%	-1%
COc1ccc(-n2ccnc(NCc3ccccc3OC)c2=O)cc1	-13%	?	11%	?
CCc1nc2ccc(C(=O)NCc3ccccc3OC)cn2c1N(C)Cc1ccc(N(C)C)cc1	-2%	21µM*	nt	21µM*
Cc1cc(C)n(-c2ccc(C(=O)Nc3ccc(C)c(S(=O)(=O)N(C)C)c3)cc2)n1	0%	?	6%	?
COc1ccccc1N1CCN(S(=O)(=O)CCNC(=O)CCc2ccccc2)CC1	1%	?	nt	16µM*
CCOC(=O)c1c(-c2ccc(C)o2)csc1NC(=S)NC(=O)c1cccs1	-2%	?	8%	?
Cc1[nH]n(-c2cccc3ccccc23)c(=O)c1C=Nc1ccc2[nH]c(=O)[nH]c2c1	2%	-8%	4%	-14%
O=C(Nc1ccc(F)c(Cl)c1)c1cc(C2CCCCN2C(=O)c2cccs2)on1 (stereo not drawn)	-16%	16µM*	nt	7.3µM*
Cc1nc(C)c(-c2csc(NCc3ccco3)n2)s1	-15%	?	2%	?

Source: PubChem BioAssay (National Center for Advancing Translational Sciences (NCATS))
